Results taken from PubChem BioAssay AID1159580 (chemical genetic matrix, 2015).
Where “and” joins values, the source holds several entries; their conditions need not be identical. Equal entries are not always repeated. About 2,000 (36%) of roughly 5,500 compounds were called active. Another 18% or so got no clear call; they are omitted. Rule as the data show it: active = normalized growth mostly below about 0.91 (no sharp cut-off); inconclusive = no clear call, values can overlap the other calls; inactive = mostly above about 0.92. The list shows a part of the results.

Experiment: chemical genetic growth profiling, strain panel (AID 1159580);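 also: tested at 20 µM; growth read once vehicle control cultures reached saturation at 30 °C; 1 = growth at the plate median or of vehicle wells; lower values mean less growth of the strain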
Settings: S. cerevisiae deletion strains, growth OD
[1] = locus YPL241C, strain CIN2, active compounds read low
[2] = locus YHR030C, strain SLT2, active compounds read low
[3] = locus YHR079C, strain IRE1, active compounds read low
[4] = locus YJL095W, strain BCK1, active compounds read low
[5] = locus YJR066W, strain TOR1, active compounds read low
[6] = locus YLR113W, strain HOG1, active compounds read low
[7] = locus YNL183C, strain NPR1, active compounds read low
[8] = locus YOR231W, strain MKK1, active compounds read low
[9] = locus YPL256C, strain CLN2, active compounds read low

Measured: normalized growth

CCN1CCc2nc(N)oc2CC1
inactive: locus YAL013W, strain DEP1, active compounds read low 1.03 | locus YAL040C, strain CLN3, active compounds read low 0.981 | locus YCL061C, strain MRC1 (second series), active compounds read low 1 | locus YDR363W, strain ESC2, active compounds read low 1.03 | locus YER002W, strain NOP16, active compounds read low 0.993 | locus YMR263W, strain SAP30, active compounds read low 1 | locus YNL175C, strain NOP13, active compounds read low 1.01 | locus YNL197C, strain WHI3, active compounds read low 1.02 | locus YNL224C, strain SQS1, active compounds read low 0.995 | locus YOR083W, strain WHI5 (second series), active compounds read low 0.999 | [1] 0.998

CCCCCCCCCCCCCCCC(=O)OCC(O)[C@H]1OC(=O)C(O)=C1O (stereo partly drawn)
active: [2] 0.804 | [3] 0.83 | [4] 0.823 | [5] 0.777 | [6] 0.724 | [7] 0.703 | [8] 0.834 | [9] 0.763

O=C1O[C@H](C(O)CO)C(O)=C1O (stereo partly drawn)
inactive: locus YAL021C, strain ccr4, active compounds read low 0.975 | locus YAL026C, strain drs2, active compounds read low 0.974 | locus YAL030W, strain snc1, active compounds read low 0.988 | locus YBL061C, strain skt5, active compounds read low 0.984 | locus YBR009C, strain hhf1, active compounds read low 0.992 | locus YBR021W, strain FUR4, active compounds read low 0.976 | locus YBR023C, strain chs3, active compounds read low 0.978 | locus YBR171W, strain sec66, active compounds read low 0.983 | locus YBR229C, strain ROT2, active compounds read low 0.991 | locus YBR231C, strain swc5, active compounds read low 1.01 | locus YBR279W, strain paf1, active compounds read low 0.986 | locus YCL011C, strain gbp2, active compounds read low 0.989 | locus YCL016C, strain dcc1, active compounds read low 0.986 | locus YCL029C, strain bik1, active compounds read low 0.96 | locus YCL061C, strain MRC1, active compounds read low 0.975 | locus YCL069W, strain vba3, active compounds read low 0.997 | locus YCR088W, strain abp1, active compounds read low 0.985 | locus YDL005C, strain med2, active compounds read low 0.983 | locus YDL035C, strain GPR1, active compounds read low 1.03 | locus YDL040C, strain nat1, active compounds read low 0.987 | locus YDL074C, strain BRE1, active compounds read low 0.997 | locus YDL101C, strain DUN1, active compounds read low 0.993 | locus YDL185W, strain tfp1, active compounds read low 0.973 | locus YDL192W, strain arf1, active compounds read low 0.977 | locus YDR001C, strain nth1, active compounds read low 0.99 | locus YDR069C, strain doa4, active compounds read low 0.991 | locus YDR101C, strain arx1, active compounds read low 0.954 | locus YDR137W, strain rgp1, active compounds read low 0.971 | locus YDR159W, strain sac3, active compounds read low 0.984 | locus YDR162C, strain NBP2, active compounds read low 1.01 | locus YDR195W, strain ref2 0.991 | locus YDR297W, strain sur2, active compounds read low 0.992 | locus YDR318W, strain mcm21, active compounds read low 1 | locus YDR334W, strain swr1, active compounds read low 0.979 | locus YDR335W, strain msn5, active compounds read low 0.993 | locus YDR388W, active compounds read low 0.977 | locus YDR392W, strain spt3, active compounds read low 0.916 | locus YDR502C, strain sam2, active compounds read low 0.996 | locus YEL003W, strain gim4, active compounds read low 1 | locus YEL037C, strain rad23, active compounds read low 0.988 | locus YEL061C, strain CIN8 (second series), active compounds read low 0.989 | locus YEL061C, strain CIN8, active compounds read low 1.02 | locus YER015W, strain faa2, active compounds read low 0.971 | locus YER016W, strain bim1, active compounds read low 0.997 | locus YER110C, active compounds read low 0.974 | locus YER111C, strain swi4, active compounds read low 0.983 | locus YER155C, strain BEM2 (second series), active compounds read low 0.992 | locus YER155C, strain BEM2, active compounds read low 0.976 | locus YER167W, strain BCK2, active compounds read low 1 | locus YFR010W, strain ubp6, active compounds read low 0.975 | locus YGL078C, strain dbp3, active compounds read low 0.964 | locus YGL086W, strain mad1, active compounds read low 0.957 | locus YGL167C, strain pmr1, active compounds read low 0.984 | locus YGL173C, strain kem1, active compounds read low 0.982 | locus YGL227W, strain vid30, active compounds read low 0.992 | locus YGL240W, strain doc1, active compounds read low 0.986 | locus YGL248W, strain PDE1, active compounds read low 0.997 | locus YGL253W, strain hxk2, active compounds read low 0.992 | locus YGR135W, strain pre9, active compounds read low 1.01 | locus YGR229C, strain SMI1, active compounds read low 1.01 | locus YGR252W, strain gcn5, active compounds read low 1.06 | locus YHR013C, strain ard1, active compounds read low 0.957 | locus YHR027C, strain rpn1, active compounds read low 1.01 | [2] 0.991 and 0.989 | locus YHR079C, strain IRE1 (second series), active compounds read low 0.984 | [3] 1 | locus YHR094C, strain hxt1, active compounds read low 0.976 | locus YHR129C, strain ARP1, active compounds read low 1 | locus YHR142W, strain chs7, active compounds read low 0.979 | locus YHR200W, strain rpn10, active compounds read low 0.982 | locus YIL066C, strain RNR3, active compounds read low 0.987 | locus YIL073C, strain SPO22, active compounds read low 0.997 | locus YIL125W, strain kgd1, active compounds read low 0.967 | locus YIR030C, strain dcg1, active compounds read low 0.978 | locus YJL092W, strain hpr5, active compounds read low 0.988 | locus YJL095W, strain BCK1 (second series), active compounds read low 0.991 | [4] 1.02 and 0.983 | locus YJL115W, strain asf1, active compounds read low 0.987 | locus YJL129C, strain trk1, active compounds read low 0.992 | locus YJL134W, strain LCB3, active compounds read low 0.987 | locus YJL154C, strain vps35, active compounds read low 1 | locus YJL164C, strain tpk1, active compounds read low 0.969 | locus YJL166W, strain qcr8, active compounds read low 0.97 | locus YJL168C, strain set2, active compounds read low 0.979 | locus YJL187C, strain SWE1 (second series), active compounds read low 0.999 | locus YJL187C, strain SWE1, active compounds read low 0.986 | locus YJR043C, strain POL32, active compounds read low 0.999 | [5] 0.943 | locus YKL009W, strain mrt4, active compounds read low 1.01 | locus YKL068W, active compounds read low 0.992 | locus YKL085W, strain MDH1 (second series), active compounds read low 0.992 | locus YKL085W, strain MDH1, active compounds read low 0.992 | locus YKL160W, strain elf1, active compounds read low 0.971 | locus YKR001C, strain vps1, active compounds read low 0.949 | locus YKR026C, strain gcn3, active compounds read low 0.99 | locus YKR091W, strain srl3, active compounds read low 0.986 | locus YLL001W, strain dnm1, active compounds read low 0.987 | locus YLL026W, active compounds read low 0.998 | locus YLL041C, strain sdh2, active compounds read low 0.988 | locus YLR027C, strain aat2, active compounds read low 0.99 | locus YLR039C, strain RIC1, active compounds read low 1.03 | locus YLR058C, strain SHM2, active compounds read low 1.01 | locus YLR102C, strain apc9, active compounds read low 0.98 | [6] 0.974 | locus YLR221C, strain rsa3, active compounds read low 0.975 | locus YLR258W, strain gsy2, active compounds read low 0.99 | locus YLR262C, strain YPT6 (second series), active compounds read low 0.952 | locus YLR262C, strain YPT6, active compounds read low 1.04 | locus YLR268W, strain sec22, active compounds read low 0.933 | locus YLR320W, strain mms22, active compounds read low 0.975 | locus YLR330W, strain CHS5, active compounds read low 0.99 | locus YLR342W, strain FKS1 (second series), active compounds read low 0.989 | locus YLR342W, strain FKS1, active compounds read low 0.98 | locus YLR357W, strain rsc2, active compounds read low 0.952 | locus YLR370C, strain arc18, active compounds read low 0.986 | locus YLR371W, strain rom2, active compounds read low 0.959 | locus YLR384C, strain iki3, active compounds read low 0.971 | locus YLR418C, strain cdc73, active compounds read low 1.02 | locus YML016C, strain PPZ1, active compounds read low 0.958 | locus YML032C, strain rad52, active compounds read low 1.02 | locus YML120C, strain ndi1, active compounds read low 0.978 | locus YML124C, strain tub3, active compounds read low 0.972 | locus YMR058W, strain fet3, active compounds read low 0.99 | locus YMR078C, strain ctf18, active compounds read low 0.961 | locus YMR125W, strain sto1, active compounds read low 0.979 | locus YMR129W, active compounds read low 0.996 | locus YMR205C, strain PFK2, active compounds read low 0.963 | locus YMR223W, strain ubp8, active compounds read low 0.982 | locus YMR231W, strain pep5, active compounds read low 0.986 | locus YMR307W, strain GAS1, active compounds read low 1.01 | locus YNL067W, strain RPL9B, active compounds read low 1 | locus YNL071W, strain lat1, active compounds read low 0.986 | locus YNL128W, strain TEP1, active compounds read low 0.988 | [7] 0.932 | locus YNL209W, strain ssb2, active compounds read low 0.998 | locus YNL233W, strain BNI4, active compounds read low 0.993 | locus YNL248C, strain rpa49, active compounds read low 0.983 | locus YNL250W, strain rad50, active compounds read low 0.962 | locus YNL271C, strain bni1, active compounds read low 0.966 | locus YNL298W, strain CLA4, active compounds read low 0.979 | locus YNL307C, strain MCK1, active compounds read low 0.965 | locus YNL322C, strain KRE1 (second series), active compounds read low 0.984 | locus YNL322C, strain KRE1, active compounds read low 0.995 | locus YNR049C, strain mso1, active compounds read low 0.986 | locus YNR052C, strain pop2, active compounds read low 0.985 | locus YOL006C, strain TOP1, active compounds read low 0.979 | locus YOL012C, strain htz1 1.07 | locus YOL147C, strain pex11, active compounds read low 0.982 | locus YOR001W, strain rrp6, active compounds read low 0.989 | locus YOR061W, strain CKA2, active compounds read low 0.992 | locus YOR069W, strain VPS5, active compounds read low 0.991 | locus YOR070C, strain gyp1, active compounds read low 0.989 | locus YOR080W, strain dia2, active compounds read low 0.981 | locus YOR083W, strain WHI5, active compounds read low 0.973 | locus YOR106W, strain vam3, active compounds read low 0.962 | locus YOR136W, strain idh2, active compounds read low 0.96 | locus YOR144C, strain elg1, active compounds read low 0.974 | locus YOR184W, strain ser1, active compounds read low 0.991 | [8] 0.965 | locus YOR265W, strain rbl2, active compounds read low 0.984 | locus YOR270C, strain vph1, active compounds read low 0.987 | locus YOR290C, strain snf2, active compounds read low 0.953 | locus YOR316C, strain cot1, active compounds read low 0.976 | locus YPL051W, strain arl3, active compounds read low 0.977 | locus YPL078C, strain atp4, active compounds read low 0.979 | locus YPL106C, strain sse1, active compounds read low 0.93 | locus YPL240C, strain hsp82, active compounds read low 0.995 | [1] 0.993 | [9] 1 | locus YPR119W, strain clb2, active compounds read low 0.976 | locus YPR141C, strain kar3, active compounds read low 0.973 | locus YPR163C, strain tif3, active compounds read low 0.975 | locus YPR167C, strain met16, active compounds read low 0.998 | strain wtn01, active compounds read low 0.932
